Molecules are shown by their SMILES. Hit rate of the full screen: of about 310,000 compounds, about 3,800 (1.2%) were called active.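 Rule for the calls: active = ratio B-score over 3 SD below the library mean, with starting fluorescence within 5 SD of its mean; inactive = the rest, inconclusive results apart.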 What follows is part of a selection rich in actives, with near analogues and random picks from the rest.

Chain of Potassium channel subfamily K member 9 (Homo sapiens) (Q9NPC2 whole entry, looked up): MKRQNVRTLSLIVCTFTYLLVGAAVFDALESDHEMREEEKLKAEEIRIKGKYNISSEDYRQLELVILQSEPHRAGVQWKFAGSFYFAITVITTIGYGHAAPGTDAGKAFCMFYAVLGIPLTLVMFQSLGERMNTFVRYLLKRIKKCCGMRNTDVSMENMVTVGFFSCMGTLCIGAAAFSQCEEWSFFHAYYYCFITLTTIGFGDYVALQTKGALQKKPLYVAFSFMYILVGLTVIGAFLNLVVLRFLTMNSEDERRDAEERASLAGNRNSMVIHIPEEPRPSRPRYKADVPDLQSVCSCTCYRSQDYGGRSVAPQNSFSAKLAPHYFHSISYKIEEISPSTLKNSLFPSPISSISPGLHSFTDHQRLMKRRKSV

This assay has as its target Potassium channel subfamily K member 9 (Homo sapiens) (UniProt Q9NPC2). The assay is described as follows: blockers of human TASK-3 (KCNK9) channel – HEK293 cells, thallium flux, primary screen (AID 488922).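 For B-score: negative B-score means less thallium flux so channel inhibition.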 Conditions: HEK293 KCNK9, FluxOR thallium flux fluorescence, at 10 µM; hits give low values.
With `Cc1cc(C)nc(SCC(=O)c2ccc(Cl)cc2)n1`, the B-score entry was “inactive”. Next, `O=c1oc2ccccc2cc1-c1csc(Nc2ccc(O)cc2)n1`: “inactive”; `COc1ccc(C)cc1NC(=O)C(Sc1ccccc1)c1ccccc1` (stereo not given): -8.19 (active); `CCc1cc2c(=O)n(-c3ccccc3)c(SCC(=O)O)nc2s1`: “inactive”.

`COc1ccc(C(=O)N2CCc3cc(OC)c(OC)cc3C2c2cccc([N+](=O)[O-])c2)cc1` (stereo not given): the B-score is -15.3 (active). Next, `O=C(Nc1ccccc1)O/N=C1/CCCc2occc21`: “inactive”; `CCOc1ccc(NS(=O)(=O)c2ccc(C(=O)NC3CCN(Cc4ccccc4)CC3)cc2)cc1`: “inactive”; `O=C(Nc1ccc(F)cc1)C1CCCN(S(=O)(=O)c2ccc(-n3cnnn3)cc2)C1` (stereo not given): “inactive”. Next, `CCCC1=Nc2cc(C(=O)NCCN3CCCC3)ccc2Sc2ccccc21`: “inactive”.

In the case of `CCOc1ncccc1C(=O)OCC(=O)NC1CC1`, the B-score entry is “inactive”. As to `COc1cccc(-c2coc3cc4oc(=O)c(CC(=O)O)c(C)c4cc23)c1`, the B-score result was “inactive”. With `C/C=N/N(c1ccccc1)c1ccccc1` the entry was “inactive”; with `Cc1cccc(CC(=O)N2CCN=C2SCc2ccc([N+](=O)[O-])cc2)c1`, “inactive”.

For `O=C(CN1C(=O)/C(=C\c2ccccc2F)SC1=S)Nc1nc2ccccc2s1`, the B-score was -7.2 (active).

Regarding `CC(=O)Nc1ccc(OCCC[n+]2cccc(C(=O)[O-])c2)cc1`, the B-score result is “inactive”. On to `O=C(O)CCS(=O)(=O)c1ccc(-c2ccccc2)cc1`, for which the B-score result is “inactive”.

As for `O=C(Nc1c2c(nc3ccccc13)CCCC2)c1ccccc1Br`, the B-score result is “inactive”. On to `O=C(Cc1ccc(S(=O)(=O)N2CCCC2)s1)NC1CCCCCC1`, for which the B-score result is “inactive”. Next, `O=[N+]([O-])c1ccc2c(c1)Nc1nc3ccccc3nc1N2`: “inactive”; `Cc1cc(C)nc(-n2nc(C)cc2NC(=O)c2ccc(F)cc2F)n1`: “inactive”; `Cn1nc(-c2ccccc2)c(-c2nc(-c3ccc(Cl)cc3)no2)c1Cl`: -7.35 (active). For `CCOC(=O)c1c(NC(=O)CNC2CCCc3ccccc32)sc(C(N)=O)c1C` (stereo not given), the B-score result was “inactive”.

Turning to `COc1ccc(-c2csc(NC(=O)COC(=O)c3ccc(Br)o3)n2)cc1`, the B-score result was “inactive”. As for `CC1CCCC(NC(=O)c2cccc(N3CCCC3=O)c2)C1C` (stereo not given), the B-score entry was “inactive”. With `COc1cc(C(=O)NCC2(c3ccccc3)CCCC2)ccc1OC(C)C` the entry was “inactive”; with `COc1ccc(Nc2ncnc3ccc(Br)cc23)c(OC)c1`, “inactive”.

On to `CCCCC(=O)Nc1c2c(nn1-c1ccc([N+](=O)[O-])cc1)CS(=O)(=O)C2`, for which the B-score entry is “inactive”. Next, `O=C(Nc1cccc(Cl)c1)Nc1ccccc1NS(=O)(=O)c1cccs1`: -7.87 (active). For `CN(Cc1c(F)cccc1Cl)C(=O)CNC(=O)c1ccc2c(c1)OCO2`, the B-score result is “inactive”. Next, `CCOC(=O)c1sc(=NC(=O)c2ccc(Br)cc2)n(C)c1C`: “inactive”.

(Values after PubChem BioAssay AID488922 (Johns Hopkins Ion Channel Center, 2010).)
